Compound activity from PubChem.
Shown is part of a subset that was picked to be rich in hits.
FECH inh – human FECH heme synthesis enzyme inhibition. AID 1671448. P22830. purified FECH, Ni-mesoporphyrin absorbance 550 nm. calls only at 10 µM (by protocol). hit rate 3.3% among 20,000;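 active = enzyme reaction rate more than 3 SD below the solvent-only control wells on the same plate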;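 also: lower slope than DMSO wells means FECH inhibition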
Target sequence (P22830 whole entry, looked up): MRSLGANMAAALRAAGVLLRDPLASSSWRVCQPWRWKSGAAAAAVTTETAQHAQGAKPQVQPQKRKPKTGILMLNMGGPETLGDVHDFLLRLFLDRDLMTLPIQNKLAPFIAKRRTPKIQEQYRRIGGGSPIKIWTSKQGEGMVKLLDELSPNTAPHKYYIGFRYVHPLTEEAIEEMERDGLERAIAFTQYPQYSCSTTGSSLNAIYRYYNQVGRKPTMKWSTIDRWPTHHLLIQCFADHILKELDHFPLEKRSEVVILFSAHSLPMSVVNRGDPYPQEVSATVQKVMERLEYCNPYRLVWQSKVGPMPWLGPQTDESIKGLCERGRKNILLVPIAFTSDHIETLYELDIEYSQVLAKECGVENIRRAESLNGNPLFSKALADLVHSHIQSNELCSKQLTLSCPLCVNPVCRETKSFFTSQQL
Large screens that a line does not name were inactive.

Cc1ccc(Nc2cc(C)nc(N3CCN(S(=O)(=O)c4ccc(Oc5ccccc5)cc4)CC3)n2)cc1	none
CCOc1ccc(C(=O)Nc2ccc(Nc3nc(C)cc(N(C)C)n3)cc2)cc1OCC	none
CO[C@H]1COC[C@@H]1NCC(=O)Nc1cccc(F)c1C	none
Cc1ccc(Cl)cc1NCc1cc(=O)n2[nH]c(-c3ccc(C(C)(C)C)cc3)nc2n1	FECH inh active
CCCc1cc(=O)n2[nH]c(CNc3ccc(CC)cc3)nc2n1	none
c1ccc(Nc2nc(NCCN3CCOCC3)nc3c2cnn3-c2ccccc2)cc1	none
CCc1nc2nc(C)[nH]n2c(=O)c1NC(=O)Nc1ccccc1F	none
O=C(c1csc(S(=O)(=O)Nc2ccccc2F)c1)N1CCCCC1	none
CCOc1ccc(N2CC(NC(=O)c3ccc(OC)cc3)CC2=O)cc1 (stereo not given)	none
Cc1ccsc1-c1nccc(CCC(F)(F)F)n1	none
CCCC(=O)Nc1ccc(Sc2cc(CC)nc3ncnn23)cc1	none
Cc1ccc(NC(=O)CN2CCN(Cc3ccc(F)cc3)S2(=O)=O)cc1C	none
CCCN(CCC)c1ncc(NS(=O)(=O)c2ccc(OC)c(Cl)c2)cc1C(=O)O	none
Cc1cccc(CN2CCCN(CC(=O)Nc3c(C)cc(C)cc3C)S2(=O)=O)c1	FECH inh active
Cc1cc(N2CCCC2)nc(Nc2ccc(NC(=O)CCC3CCCCC3)cc2)n1	none
O=C(Nc1ncns1)c1cccc(CN2CC[C@H](O)C2)c1	none
CCOc1ccccc1C(=O)Nc1ccccc1Sc1c(C)c(C)nc2nc(-c3ccccc3)nn12	none
COc1ccc(CNS(=O)(=O)c2ccc(C(=O)N(C)C)s2)cc1	none
Cc1cc(C)c(S(=O)(=O)NCc2nc3cccnc3n2C)cc1C	none
FC(F)Sc1ccc(Nc2nc(N3CCOCC3)nc3c2cnn3-c2ccccc2)cc1	FECH inh active
CC(NC(=O)C1CCN(C(C)C)CC1)c1cnn(-c2ccccc2F)c1 (stereo not given)	none
Cc1ccc(Nc2cc(C)nc(Nc3ccc(NC(=O)CC4CCCC4)cc3)n2)cc1	none
CCc1ccccc1NCc1cc(=O)n2[nH]c(NCc3ccc(F)cc3)nc2n1	none
C=CCNc1ccccc1C(=O)NC(C)Cc1ccncc1 (stereo not given)	none
Cc1cc(Nc2ccc(OC(=O)c3ccco3)cc2)n2nc(-c3cccnc3)nc2n1	FECH inh active
Cc1ccc(NC(=O)CN2CCN(Cc3ccccc3C)S2(=O)=O)c(C)c1	FECH inh active
Cc1cccc(NCc2cc(=O)n3[nH]c(-c4ccccc4C)nc3n2)c1	FECH inh active
CCc1nc2nc(C)c(NC(=O)Nc3cccc(C)c3)c(=O)n2[nH]1	none
Cc1ccc(S(=O)(=O)NCc2nc3cccnc3n2C2CC2)cc1	none
CN(CC(=O)NCc1ccccc1F)Cc1cccc2ncccc12	none
COc1ccc(C(=O)Nc2nc3n(n2)C(c2ccc(OC)cc2)C=C(c2ccccc2)N3)cc1 (stereo not given)	none
Cn1c(CCc2ccccc2NC(=O)C2CCCN(S(=O)(=O)N3CCCC3)C2)nc2ccccc21 (stereo not given)	none
Cc1c(Cl)cccc1NCc1cc(=O)n2[nH]c(NCc3ccc(F)cc3)nc2n1	none
Cc1cccc(C)c1NCc1nc2nc3c(c(=O)n2[nH]1)CCC3	FECH inh active
O=C(C1CCCN(c2ncnc3c2nc2n3CCCCC2)C1)N1CCN(Cc2ccccc2)CC1 (stereo not given)	none
C=CCn1nc(C(=O)O)c2c1CCC(NCc1c(F)cccc1Cl)C2 (stereo not given)	none
CCc1ccc(NC(=O)Nc2ccc(Sc3c(C)c(C)nc4ncnn34)cc2)cc1	none
CCOC(=O)c1ccc(NC(=O)c2nc3ccccc3n(C)c2=O)cc1	none
COc1ccc(-c2ccc(=O)[nH]n2)cc1S(=O)(=O)Nc1ccc(C)cc1C	none
CN1CCN(C(=O)CN2C(=O)C3CCCCN3c3ccc(C(=O)N(C)C)cc32)CC1 (stereo not given)	none
O=C(CN1c2ccc(F)cc2-c2ccccc2S1(=O)=O)Nc1ccccc1C(=O)N1CCCCC1	none
Cc1cccc(NCc2cc(=O)n3[nH]c(NCc4ccc(F)cc4)nc3n2)c1C	none
CCc1cccc(C)c1NC(=O)CN1CCCN(Cc2cccc(C)c2)S1(=O)=O	FECH inh active
Clc1ccc2nc(-c3ccn[nH]3)ccc2c1	none
O=c1c2c(nc3nc(CNc4ccccc4)[nH]n13)CCC2	FECH inh active
COc1ccc(OC)c(NC(=O)CN2CCCN(Cc3cccc(C)c3)S2(=O)=O)c1	FECH inh active
Cc1cc2nc(CSc3nnc(-c4cc(C)n(C)n4)o3)cc(=O)n2o1	none
Cc1ccc(N2C(=O)N(Cc3ccc(C(C)(C)C)cc3)c3ccccc3S2(=O)=O)cc1F	none
COc1ccccc1C(=O)N(Cc1nc2nc(C)cc(C)n2n1)c1ccccc1OC	none
Cc1ncc2c(=O)n(CCOc3ccccc3)c(=O)n(C)c2n1	none
O=C(NCc1ccon1)C1CCCN(C2CCN(Cc3cccnc3)CC2)C1 (stereo not given)	none
CCN(CC)c1ccc(Nc2nc(SC)nc(-c3ccc(C)cc3)c2C#N)cc1	none
COc1ccc(CNc2nc3nc(CNc4ccc(Cl)cc4)cc(=O)n3[nH]2)cc1	none
COc1ccc(S(=O)(=O)N2CCN(c3nc(C)cc(N4CCCCC4)n3)CC2)cc1	none
CCN1CCN(Cc2cc(=O)n3[nH]c(-c4ccccc4C)nc3n2)CC1	none
Cc1ccc(C2=CC(c3c(F)cccc3Cl)n3nc(NS(C)(=O)=O)nc3N2)cc1 (stereo not given)	FECH inh active
Cc1cccc(NC(=O)CN2CCN(Cc3ccccc3C)S2(=O)=O)c1	none
Cn1c(=O)c(C(=O)NCCN2CCN(c3ccccc3F)CC2)nc2ccccc21	none
CCc1cccc(C)c1NC(=O)CN1CCCN(Cc2ccc(C)cc2)S1(=O)=O	none
Cc1ccc(S(=O)(=O)NCc2nc3cccnc3n2CC(C)C)cc1Cl	none
Cc1ccc(-n2c(=O)n(Cc3ccccc3)c3c(C(N)=O)nc(-c4ccccc4F)nc32)cc1C	none
CCOC(=O)c1cc2ccsc2n1CC(=O)Nc1ccccc1C(=O)OC	none
CCOc1ccccc1N(Cc1nc2nc(C)cc(=O)n2[nH]1)C(=O)c1ccccc1F	none
CCCCNC(=O)c1ccc(Cn2c(=O)c3cc(OC)c(OC)cc3n(CC(=O)NC(C)C)c2=O)cc1	none
CCOc1ccccc1NCc1cc(=O)n2[nH]c(-c3ccc(C(C)(C)C)cc3)nc2n1	none
Cc1ccccc1-c1nc2nc(CN3CCOCC3)cc(=O)n2[nH]1	none
NS(=O)(=O)c1ccc(NC(=O)CSc2nc3c(c(=O)[nH]2)CCCC3)cc1	FECH inh active
Cc1cc(C)n2nc(CN(C(=O)c3ccccc3C)c3ccc(Cl)cc3)nc2n1	none
CCc1nc(OCC(=O)NCc2ccc(C)cc2)c2c(-c3ccc(F)cc3)noc2n1	none
Nc1cc(N2CC[C@H](CO)[C@H](O)C2)nc(N2CCCC2)n1	none
Cc1cc(C)c(CN2CCCN(Cc3ccccc3)S2(=O)=O)c(C)c1	FECH inh active
Cc1ccc(Nc2nc(NCC(C)O)nc3c2cnn3-c2ccccc2)cc1C (stereo not given)	none
CCNc1nc(C)c(C(=O)N(Cc2ccccc2OC)C2CC2)s1	none
COc1ccc2cc(C(=O)C3CCCN(CCn4cc[nH]c4=O)C3)ccc2c1 (stereo not given)	none
Cc1cc2nc(CSc3nnc4c(n3)[nH]c3ccccc34)cc(=O)n2o1	FECH inh active
c1cc(C(CNc2nccc(C3CCCC3)n2)N2CCOCC2)ccn1 (stereo not given)	none
Cc1ccc(NC(=O)c2ccccc2C)cc1OCc1cc(=O)n2cccc(C)c2n1	none
COc1cccc(CNC(=O)c2ccc(Nc3cc(-c4ccccc4)ncn3)cc2)c1	none
